Laboratory results from PubChem BioAssay (NCATS).
Results filed as inconclusive are left out. Calls of active or inactive are those of the source. Unless noted, calls come from the whole dose curve; as a rule, active = well fitted curve in the direction sought with a large enough effect; inconclusive = small, poorly fitted or top-dose-only effect, or another doubt; inactive = no such curve, though single readings can be large; an effect the other way counts as inactive or inconclusive.

Tests used:
[1] = target: Lysosomal acid glucosylceramidase (Homo sapiens) (UniProt P04062); assay: Glucocerebrosidase-p2 (AID 348; in the data active = potency below about 10 µM; note: potency is the fitted concentration of half-maximal effect); conditions: purified GBA, blue fluorogenic substrate, 40 min
Sequence of Lysosomal acid glucosylceramidase (Homo sapiens) (P04062 whole entry, looked up): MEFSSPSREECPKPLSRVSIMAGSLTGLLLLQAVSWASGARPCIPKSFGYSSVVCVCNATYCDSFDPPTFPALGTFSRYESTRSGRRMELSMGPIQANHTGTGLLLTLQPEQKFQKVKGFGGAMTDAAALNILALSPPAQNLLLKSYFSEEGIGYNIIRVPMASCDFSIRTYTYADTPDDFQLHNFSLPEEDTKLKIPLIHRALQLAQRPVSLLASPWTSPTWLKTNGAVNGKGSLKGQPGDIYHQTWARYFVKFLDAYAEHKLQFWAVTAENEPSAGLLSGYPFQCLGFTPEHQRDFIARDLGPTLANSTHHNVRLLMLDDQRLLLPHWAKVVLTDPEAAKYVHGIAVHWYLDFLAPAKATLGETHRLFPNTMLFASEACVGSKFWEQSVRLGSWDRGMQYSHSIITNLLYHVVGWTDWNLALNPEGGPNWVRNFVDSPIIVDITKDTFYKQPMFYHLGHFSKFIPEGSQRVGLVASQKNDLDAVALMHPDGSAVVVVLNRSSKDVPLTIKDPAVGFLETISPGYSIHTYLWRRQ
Procedure, shortened: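 Compounds titrated from 0.6 nM upwards against 0.2 nM enzyme in pH 5.9 citric acid/KH2PO4, taurocholate, tween-20; blue fluorogenic substrate 80 uM, 40 min room temperature, stopped and read Ex 365/Em 440 for AC50.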

[2] = AP1 Signaling Pathway (AID 357; active = well fitted curve in either direction with a large enough effect, not every such curve was filed as active; note: % is set by controls: 0 for no effect and ±100 for the full control effect); conditions: ME-180 AP-1-bla reporter, EGF-induced, beta-lactamase ratio, 5 h; at 7.69 µM (top of the series) unless noted
Procedure, shortened: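 ME-180 cells with beta-lactamase reporter under AP-1 response element, stimulated with EC50 EGF; compounds tested in titration series, 5 h at 37 °C. CCF4 substrate added 2.5 h at room temperature; 460/530 nm emission ratio gave %activity and AC50.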

[3] = NFAT Signaling Pathway (AID 444; active = well fitted curve in either direction with a large enough effect, not every such curve was filed as active;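 note: carbachol stimulus at about its EC50 of 1 µM final; % is set by controls: 0 for no effect and ±100 for the full control effect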); conditions: Jurkat NFAT-bla M1, carbachol, beta-lactamase ratio, 5 h; at 7.69 µM (top of the series) unless noted
Procedure, shortened: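 Jurkat cells with NFAT-driven β-lactamase reporter and co-expressed M1 receptor, stimulated with carbachol (final 1 uM, ~EC50), compound titration, 5 h at 37 °C. CCF4 loaded 1 h at RT; 460/530 nm ratio gave %activity and AC50.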

[4] = Stat Signaling Pathway (AID 446; active = well fitted curve in either direction with a large enough effect, not every such curve was filed as active;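 note: ME-180 cervical cancer cells given 40 pM IL-6 alongside compound; SIE-controlled beta-lactamase reporter measured as 460/530 nm FRET emission ratio; % is set by controls: 0 for no effect and ±100 for the full control effect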); conditions: ME-180 SIE beta-lactamase reporter, IL-6 stimulated, 5 h; at 7.69 µM (top of the series) unless noted
Procedure, shortened: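 ME-180 cells carrying a SIE-driven beta-lactamase reporter are stimulated with 40 pM IL-6 for 5 h at 37C in the presence of compound. The 460/530 nm FRET substrate ratio is read after 2.5 h at RT. Data are normalised to 300 pM IL-6 and to 125 nM JAK inhibitor controls.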

[5] = target: Glucocorticoid receptor (Homo sapiens) (UniProt P04150); assay: GR-GFP Redistribution (AID 450;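 active = compounds whose dose series gives a full or clear partial fitted curve of increased nuclear translocation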; note: potency is the fitted concentration of half-maximal effect); conditions: U2OS GR-GFP nuclear translocation, laser cytometry, 2 h
Sequence of Glucocorticoid receptor (Homo sapiens) (P04150 whole entry, looked up, the tested form may be a part): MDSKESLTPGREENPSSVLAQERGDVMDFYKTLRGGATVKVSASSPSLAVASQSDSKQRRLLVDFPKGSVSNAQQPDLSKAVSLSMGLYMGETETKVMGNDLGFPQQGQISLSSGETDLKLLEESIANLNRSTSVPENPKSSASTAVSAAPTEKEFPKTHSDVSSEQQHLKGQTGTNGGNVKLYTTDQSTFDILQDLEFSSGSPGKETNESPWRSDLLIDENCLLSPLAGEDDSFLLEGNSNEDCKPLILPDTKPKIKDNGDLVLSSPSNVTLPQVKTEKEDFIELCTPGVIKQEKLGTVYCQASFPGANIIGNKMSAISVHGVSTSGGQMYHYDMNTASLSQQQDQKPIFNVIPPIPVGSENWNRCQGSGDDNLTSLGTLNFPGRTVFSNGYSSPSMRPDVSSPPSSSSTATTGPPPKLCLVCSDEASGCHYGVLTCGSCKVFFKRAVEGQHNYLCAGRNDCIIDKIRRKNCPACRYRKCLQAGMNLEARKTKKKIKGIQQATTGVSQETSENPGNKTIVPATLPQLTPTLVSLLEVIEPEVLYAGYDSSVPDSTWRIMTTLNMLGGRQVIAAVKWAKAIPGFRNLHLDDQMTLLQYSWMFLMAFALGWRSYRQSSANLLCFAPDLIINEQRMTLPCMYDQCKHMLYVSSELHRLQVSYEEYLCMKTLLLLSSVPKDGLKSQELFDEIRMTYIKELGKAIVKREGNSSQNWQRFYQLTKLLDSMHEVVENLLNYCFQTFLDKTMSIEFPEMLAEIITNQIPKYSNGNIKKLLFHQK

[6] = target: Glucocorticoid receptor (Homo sapiens) (UniProt P04150); assay: GR-EFC Redistribution (AID 451; calls by dose curve; note: potency is the fitted concentration of half-maximal effect); conditions: CHO-K1 GR-EFC translocation, beta-gal luminescence, 2 h
Procedure, shortened: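 CHO-K1 cells expressing nuclear EA and GR-ED fragments of b-gal; compounds titrated up to 46 uM final, 2 h at 37 C. GR nuclear translocation read as complemented b-gal luminescence after 1 h RT detection.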

[7] = target: Mitogen-activated protein kinase 10 (Mus musculus) (UniProt Q61831); assay: JNK3 AlphaScreen Assay (AID 530; active = well fitted curve in either direction with a large enough effect, not every such curve was filed as active;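 note: kinase came from lysate of stimulated human HepG2 cells; signal reports phosphorylation of biotinylated GST-cJun 1-79 at Ser73 with 10 µM ATP; % is set by controls: 0 for no effect and ±100 for the full control effect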); conditions: JNK3 lysate, c-Jun phosphorylation; series mostly up to 57.1 µM
Procedure, shortened: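 qHTS format: compounds tested as titrations against IL-1beta/TNF-alpha-activated HepG2 lysate JNK3 with biotin-GST-cJun substrate and 10 uM ATP at room temperature. Loss of anti-phospho-cJun AlphaScreen signal indicates inhibition.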

[8] = target: 3',5'-cyclic-AMP phosphodiesterase 4B (Homo sapiens) (UniProt Q07343); assay: qHTS Assay for Inhibitors of PDE-IV (AID 607; active = well fitted activation curve with a large enough effect in the main read-out, with a control signal flat, not every such curve was filed as active; note: % of control where 0% means no effect); conditions: HEK293 ACTOne CNG channel cells, membrane potential fluorescence; series mostly up to 22.9 µM
Sequence of 3',5'-cyclic-AMP phosphodiesterase 4B (Homo sapiens) (Q07343 whole entry, looked up): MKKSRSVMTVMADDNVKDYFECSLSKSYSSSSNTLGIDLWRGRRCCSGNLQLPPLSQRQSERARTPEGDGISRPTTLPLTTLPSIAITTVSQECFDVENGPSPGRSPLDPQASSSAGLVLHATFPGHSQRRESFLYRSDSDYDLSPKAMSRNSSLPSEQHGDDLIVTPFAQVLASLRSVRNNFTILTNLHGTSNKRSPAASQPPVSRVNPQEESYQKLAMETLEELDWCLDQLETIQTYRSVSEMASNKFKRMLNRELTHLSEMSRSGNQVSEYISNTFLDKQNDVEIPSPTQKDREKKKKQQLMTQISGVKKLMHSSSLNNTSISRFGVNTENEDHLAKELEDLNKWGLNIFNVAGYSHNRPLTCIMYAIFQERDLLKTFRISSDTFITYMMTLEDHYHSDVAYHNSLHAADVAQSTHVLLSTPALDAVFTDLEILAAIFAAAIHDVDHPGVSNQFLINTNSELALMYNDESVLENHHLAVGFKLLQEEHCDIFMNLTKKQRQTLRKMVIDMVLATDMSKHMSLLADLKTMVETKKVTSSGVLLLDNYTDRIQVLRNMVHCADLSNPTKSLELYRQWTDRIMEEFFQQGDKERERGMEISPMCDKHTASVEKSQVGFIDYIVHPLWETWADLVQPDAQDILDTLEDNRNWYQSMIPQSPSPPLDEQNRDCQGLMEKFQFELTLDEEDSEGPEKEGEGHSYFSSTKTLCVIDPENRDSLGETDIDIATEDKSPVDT
Procedure, shortened: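 HEK293 ACTOne cells with CNG channel (1000/well), endogenous PDE4; membrane potential dye, compounds up to 22.9 uM final. Fluorescence Ex 535/Em 590; RO 20-1724 (100 uM final) as reference.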

[9] = target: Cytochrome P450 3A4 (Homo sapiens) (UniProt P08684); assay: qHTS Assay for Inhibitors and Substrates of Cytochrome P450 3A4 (AID 884); conditions: recombinant CYP3A4, Luciferin-PPXE luminescence; series mostly up to 57.1 µM; note: potency is the fitted concentration of half-maximal effect; nearly all actives have a fitted effect of over 50% in size
Sequence of Cytochrome P450 3A4 (Homo sapiens) (P08684 whole entry, looked up): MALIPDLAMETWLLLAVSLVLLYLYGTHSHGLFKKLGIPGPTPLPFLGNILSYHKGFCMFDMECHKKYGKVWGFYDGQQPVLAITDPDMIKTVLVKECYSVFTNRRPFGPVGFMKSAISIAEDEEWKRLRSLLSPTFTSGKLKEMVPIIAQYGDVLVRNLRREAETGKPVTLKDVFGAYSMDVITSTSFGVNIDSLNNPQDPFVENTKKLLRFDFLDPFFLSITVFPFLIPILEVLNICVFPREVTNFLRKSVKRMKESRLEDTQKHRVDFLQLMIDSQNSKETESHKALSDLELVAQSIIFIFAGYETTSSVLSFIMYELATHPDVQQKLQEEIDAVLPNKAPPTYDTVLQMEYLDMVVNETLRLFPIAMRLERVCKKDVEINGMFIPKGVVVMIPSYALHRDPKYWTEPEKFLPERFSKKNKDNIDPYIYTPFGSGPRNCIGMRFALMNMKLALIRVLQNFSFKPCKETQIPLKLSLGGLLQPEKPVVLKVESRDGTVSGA
Procedure, shortened: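 20 nM human CYP3A4 with 25 uM Luciferin-PPXE (at KM) in 200 mM KPO4, preincubated 10 min with compound; NADPH regeneration started a 60 min RT reaction. Luciferin detected by luminescence, normalized to 57 uM ketoconazole as full inhibition.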

[10] = target: Cytochrome P450 3A4 (Homo sapiens) (UniProt P08684); assay: qHTS Assay for Activators of Cytochrome P450 3A4 (AID 885); conditions: recombinant CYP3A4, Luciferin-PPXE luminescence, 60 min; series mostly up to 57.1 µM; note: nearly all actives have a fitted effect of over 65% in size
Procedure, shortened: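 Human CYP3A4 (20 nM) with Luciferin-PPXE at 25 uM (its KM) in 200 mM KPO4; 10 min compound preincubation, then NADPH regeneration and 60 min reaction at RT. Luciferin read by luminescence; normalized to 57 uM ketoconazole full inhibition.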

[11] = qHTS Assay for Lipid Storage Modulators (AID 1519; calls by dose curve); conditions: Drosophila S3 cells, BODIPY lipid droplet/cell ratio, laser cytometry, cells loaded with oleic acid; for activity change, negative = inhibition: at 57.5 µM (top of the series)
Procedure, shortened: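 Cells seeded at 5,000 per well were treated with compounds over a concentration series and loaded with oleic acid (400 uM, as added). Lipid droplet fluorescence (488 nm excitation, 500-530 nm channel) was read by laser-scanning cytometry and normalized to 20 uM Triacsin C.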

[12] = target: Dual specificity protein kinase CLK4 (Homo sapiens) (UniProt Q9HAZ1); assay: qHTS Assay for Inhibitors of CDC-like Kinase 4 (Kinase-Glo Assay) (AID 1770); conditions: recombinant Clk4, Kinase-Glo ATP depletion luminescence; series mostly up to 66.7 µM; note: nearly all actives have a fitted effect of over 65% in size; note: potency is the fitted concentration of half-maximal effect
Sequence of Dual specificity protein kinase CLK4 (Homo sapiens) (Q9HAZ1 whole entry, looked up): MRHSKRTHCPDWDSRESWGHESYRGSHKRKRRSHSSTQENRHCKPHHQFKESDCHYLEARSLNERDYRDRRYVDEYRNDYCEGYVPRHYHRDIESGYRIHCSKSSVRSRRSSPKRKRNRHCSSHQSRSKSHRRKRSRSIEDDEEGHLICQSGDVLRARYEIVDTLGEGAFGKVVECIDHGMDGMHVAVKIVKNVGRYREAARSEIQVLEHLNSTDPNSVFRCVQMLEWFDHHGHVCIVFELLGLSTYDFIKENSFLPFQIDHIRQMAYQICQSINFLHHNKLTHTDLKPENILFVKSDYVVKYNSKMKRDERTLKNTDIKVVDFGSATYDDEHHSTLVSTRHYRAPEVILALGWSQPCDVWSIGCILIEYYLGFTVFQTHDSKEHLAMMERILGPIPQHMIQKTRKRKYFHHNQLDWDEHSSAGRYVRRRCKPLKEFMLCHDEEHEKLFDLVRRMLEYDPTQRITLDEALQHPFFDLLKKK
Procedure, shortened: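 Inhibition was judged from remaining ATP, measured by Ultra-Glo luciferase bioluminescence after Clk4 (25 nM) had acted on RS peptide at 1 uM ATP for 4.5 hours, room temperature.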

[13] = target: Dual specificity protein kinase CLK4 (Homo sapiens) (UniProt Q9HAZ1); assay: qHTS Assay for Inhibitors of CDC-like Kinase 4 (ADP-Glo Assay) (AID 1771); conditions: recombinant CLK4, ADP-Glo luminescence; series mostly up to 80 µM; note: nearly all actives have a fitted effect of over 70% in size; note: potency is the fitted concentration of half-maximal effect
Procedure, shortened: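 Kinase reaction: Clk4 at 25 nM, RS repeat peptide substrate at 100 uM, ATP at 1 uM, 1 hr, room temperature. Product ADP detected as luciferase signal via ADP-Glo.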

[14] = target: Dual specificity protein kinase CLK4 (Homo sapiens) (UniProt Q9HAZ1); assay: qHTS Assay for Inhibitors of CDC-like Kinase 4 (ADP-FP Assay) (AID 1795); conditions: Transcreener ADP fluorescence polarization; series mostly up to 50 µM; note: nearly all actives have a fitted effect of over 60% in size; note: potency is the fitted concentration of half-maximal effect
Procedure, shortened: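 Inhibition of ADP formation by 6.25 nM Clk4 is measured using 1 uM ATP and 100 uM RS repeat peptide over one hour. Produced ADP displaces a fluorescent tracer from antibody, lowering polarization.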

[15] = target: Ubiquitin carboxyl-terminal hydrolase 1 (Homo sapiens) (UniProt O94782); assay: Inhibitors of USP1/UAF1: Pilot qHTS (AID 504865); conditions: purified USP1/UAF1, Ub-rhodamine cleavage fluorescence; series mostly up to 54.9 µM; note: nearly all actives have a fitted effect of over 35% in size; note: potency is the fitted concentration of half-maximal effect
Sequence of Ubiquitin carboxyl-terminal hydrolase 1 (Homo sapiens) (O94782 whole entry, looked up): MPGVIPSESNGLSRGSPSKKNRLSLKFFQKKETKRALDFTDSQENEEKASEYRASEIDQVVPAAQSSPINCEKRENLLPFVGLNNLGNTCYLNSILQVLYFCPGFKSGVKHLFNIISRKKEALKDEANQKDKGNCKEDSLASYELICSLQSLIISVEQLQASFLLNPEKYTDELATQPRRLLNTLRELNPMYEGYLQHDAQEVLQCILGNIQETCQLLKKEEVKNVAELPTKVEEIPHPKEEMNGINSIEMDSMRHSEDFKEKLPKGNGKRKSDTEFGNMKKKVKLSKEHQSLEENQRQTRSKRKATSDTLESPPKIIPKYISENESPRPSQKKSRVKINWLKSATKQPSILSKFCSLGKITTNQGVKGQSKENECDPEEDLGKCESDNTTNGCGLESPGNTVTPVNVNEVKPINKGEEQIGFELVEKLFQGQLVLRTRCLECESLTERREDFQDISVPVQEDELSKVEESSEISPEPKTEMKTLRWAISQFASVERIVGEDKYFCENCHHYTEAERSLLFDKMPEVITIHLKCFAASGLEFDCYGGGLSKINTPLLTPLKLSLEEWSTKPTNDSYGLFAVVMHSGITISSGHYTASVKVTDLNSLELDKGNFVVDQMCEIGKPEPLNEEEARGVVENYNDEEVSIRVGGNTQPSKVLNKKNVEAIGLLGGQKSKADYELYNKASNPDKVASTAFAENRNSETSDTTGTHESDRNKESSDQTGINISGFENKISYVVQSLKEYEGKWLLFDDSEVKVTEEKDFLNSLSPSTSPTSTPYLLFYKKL
Procedure, shortened: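 Kinetic fluorescence assay: 1nM USP1/UAF1, 15 min compound preincubation, then 150nM Ub-Rho; 480/540 nm.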

[16] = qHTS Assay for Identification of Small Molecule Agonists for Hypoxia Response Element Signaling Pathway (AID 914; active = well fitted activation curve with a large enough effect in the signal ratio, with a control signal flat, not every such curve was filed as active; the % refers to the signal ratio; note: % of control where 0% means no effect); conditions: ME-180 (cervical carcinoma) HRE-bla reporter, beta-lactamase ratio, CoCl2, 17 h; activation: stronger effect = higher value
Procedure, shortened: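 HRE-bla ME-180 assay for agonist-like enhancement of an EC50 CoCl2 stimulus: 17 h at 37 degrees Celsius, CCF4 for 2.5 h, ratiometric 460/530 nm signal converted to %Activity and fitted to AC50.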

[17] = target: Cytochrome P450 1A2 (Homo sapiens) (UniProt P05177); assay: p450-cyp1a2 (AID 410; calls by dose curve; note: potency is the fitted concentration of half-maximal effect); conditions: recombinant CYP1A2, luciferin-ME demethylation, luminescence; series mostly up to 57 µM
Sequence of Cytochrome P450 1A2 (Homo sapiens) (P05177 whole entry, looked up): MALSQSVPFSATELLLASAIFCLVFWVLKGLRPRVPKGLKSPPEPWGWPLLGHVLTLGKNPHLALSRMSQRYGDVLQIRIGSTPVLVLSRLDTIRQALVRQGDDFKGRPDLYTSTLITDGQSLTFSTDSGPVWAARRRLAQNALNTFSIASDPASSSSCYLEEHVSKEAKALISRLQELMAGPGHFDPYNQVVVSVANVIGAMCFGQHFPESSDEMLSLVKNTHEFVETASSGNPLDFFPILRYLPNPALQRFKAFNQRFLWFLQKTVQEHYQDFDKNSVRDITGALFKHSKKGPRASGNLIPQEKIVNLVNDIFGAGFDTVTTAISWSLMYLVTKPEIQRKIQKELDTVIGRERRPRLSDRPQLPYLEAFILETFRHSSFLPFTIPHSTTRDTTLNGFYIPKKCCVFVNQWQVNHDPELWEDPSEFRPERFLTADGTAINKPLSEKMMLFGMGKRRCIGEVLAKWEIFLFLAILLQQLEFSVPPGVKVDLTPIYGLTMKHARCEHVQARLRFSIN
Procedure, shortened: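 Inhibition was calculated relative to 57 uM furafylline (full inhibition). The reaction used human CYP1A2 at 20nM with Luciferin-ME at its Km, 100uM, driven by an NADPH-regenerating system for 60 min at room temperature.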

[18] = measured here: cell count channel max response
[19] = measured here: lipid channel max response

COc1ccccc1-c1cncnc1N1CCN(C)CC1
active: Potency [9] 2.51 µM
inactive: Potency [1] > 11.4 µM | activity change, negative = inhibition [2] 3.96% | activity change, negative = inhibition [3] -14.4% | activity, negative = inhibition [4] 4.86% | Potency [5] > 46 µM | Potency [6] > 46 µM | Potency [7] | Potency [8] | Potency [10] | activity change, negative = inhibition [11] 3.21% | Potency [12] | Potency [13] | Potency [14] | Potency [15]
28%: max response [11, 18]
29.7%: max response [11, 19]

COc1ccc(-c2nc3cnc(OC)nc3n(C[C@H]3CCCO3)c2=O)cc1
2.19%: max response [11, 18]
inactive: Potency [1] > 11.4 µM | activity change, negative = inhibition [2] -17.7% | activity change, negative = inhibition [3] 11.8% | activity, negative = inhibition [4] -12.4% | Potency [5] > 9.22 µM | Potency [6] > 46 µM | Potency [7] | activity change, negative = inhibition [11] 0.324% | Potency [12] | Potency [13] | Potency [14] | Potency [15]
1.25%: max response [11, 19]

COc1ccccc1-c1ccc2ncnc(NC3CC3)c2c1
-20.8%: max response [11, 18]
active: Potency [12] 11.2 µM | Potency [13] 14.1 µM | Potency [14] 12.6 µM
inactive: Potency [1] > 11.4 µM | activity change, negative = inhibition [2] -1.03% | activity change, negative = inhibition [3] -1.81% | activity, negative = inhibition [4] -18.1% | Potency [5] > 46 µM | Potency [6] > 46 µM | Potency [7] | activation [16] 27.8% | activity change, negative = inhibition [11] -9.29% | Potency [15]
-29.7%: max response [11, 19]

O=c1cnc2cnc(N3CCNCC3)nc2n1C1CC1
inactive: Potency [1] > 11.4 µM | activity change, negative = inhibition [2] -8.15% | activity change, negative = inhibition [3] -1.86% | activity, negative = inhibition [4] -7.26% | Potency [5] > 9.22 µM | Potency [6] > 46 µM | Potency [7] | Potency [8] | activity change, negative = inhibition [11] 0.852% | Potency [12] | Potency [13] | Potency [14] | Potency [15]
7.84%: max response [11, 19]
9.12%: max response [11, 18]

COc1cccc(Cn2c(=O)c(CCc3ccccc3)nc3cnc(N4CCNCC4)nc32)c1
9.35%: max response [11, 18]
active: Potency [17] 12.6 µM
12.1%: max response [11, 19]
inactive: Potency [1] > 11.4 µM | activity change, negative = inhibition [2] 4.19% | activity change, negative = inhibition [3] 19.7% | activity, negative = inhibition [4] -8.25% | Potency [5] > 9.22 µM | Potency [6] > 46 µM | Potency [7] | Potency [8] | Potency [10] | activation [16] 8.93% | activity change, negative = inhibition [11] 3.32% | Potency [12] | Potency [13] | Potency [14] | Potency [15]

COCCn1c(=O)c(-c2ccc(Cl)cc2)nc2cnc(N3CCNCC3)nc21
inactive: Potency [1] > 11.4 µM | Potency [5] > 9.22 µM | Potency [6] > 46 µM | Potency [7] | Potency [8] | activity change, negative = inhibition [11] 5.4% | Potency [12] | Potency [13] | Potency [14] | Potency [15]
20.2%: max response [11, 18]
21.3%: max response [11, 19]

CN(C)Cc1ccccc1-c1cc(NCc2cccs2)ncn1
25.3%: max response [11, 19]
inactive: Potency [1] > 11.4 µM | activity change, negative = inhibition [2] 9.46% | activity, negative = inhibition [4] 1.42% | Potency [5] > 46 µM | Potency [6] > 46 µM | Potency [7] | Potency [8] | Potency [10] | activity change, negative = inhibition [11] 3.12% | Potency [12] | Potency [13] | Potency [14] | Potency [15]
23.4%: max response [11, 18]
active: Potency [17] 25.1 µM

COc1cccc(Nc2ncc3nc(C)c(=O)n(-c4ccccc4)c3n2)c1
inactive: Potency [1] > 11.4 µM | activity change, negative = inhibition [3] 11.1% | activity, negative = inhibition [4] -20.1% | Potency [5] > 9.22 µM | Potency [6] > 46 µM | Potency [7] | Potency [8] | Potency [10] | activity change, negative = inhibition [11] -6.79% | Potency [15]
-3.12%: max response [11, 18]
-13.9%: max response [11, 19]
active: Potency [17] 5.01 µM | Potency [12] 10 µM | Potency [13] 12.6 µM | Potency [14] 1.58 µM

COc1ccccc1-c1nccc(NCc2ccccc2)n1
0.722%: max response [11, 19]
active: Potency [17] 2.51 µM | Potency [15] 22.4 µM
inactive: Potency [1] > 11.4 µM | activity change, negative = inhibition [2] -2.63% | activity change, negative = inhibition [3] 1.11% | activity, negative = inhibition [4] 1.51% | Potency [5] > 46 µM | Potency [6] > 46 µM | Potency [7] | Potency [10] | activity change, negative = inhibition [11] 1.38% | Potency [12] | Potency [13] | Potency [14]
3.72%: max response [11, 18]

N#CCCn1c(=O)c(-c2cc(F)cc(F)c2)nc2cnc(Oc3ccccc3)nc21
active: Potency [17] 2 µM
inactive: activity change, negative = inhibition [2] -18% | activity change, negative = inhibition [3] 1.84% | activity, negative = inhibition [4] -2.23% | Potency [5] > 9.22 µM | Potency [6] > 46 µM | Potency [7] | Potency [8] | activity change, negative = inhibition [11] 7.78% | Potency [12] | Potency [13] | Potency [14] | Potency [15]
10.8%: max response [11, 18]
17.1%: max response [11, 19]

COc1ccccc1-c1nccc(Nc2ccc(F)cc2)n1
inactive: Potency [1] > 11.4 µM | activity change, negative = inhibition [2] 6.43% | activity change, negative = inhibition [3] 10.2% | activity, negative = inhibition [4] -4% | Potency [5] > 46 µM | Potency [6] > 46 µM | Potency [7] | activity change, negative = inhibition [11] 4.58% | Potency [12] | Potency [13] | Potency [14]
12.9%: max response [11, 19]
9.46%: max response [11, 18]
